Data as given in PubChem BioAssay AID1159580 (chemical genetic matrix, 2015).
The whole screen tested about 5,500 compounds, of which about 2,000 (36%) were called active. Not shown: some 18% with an inconclusive outcome. Cut-off read from the data, not from the text of the source: active = normalized growth mostly below about 0.91 (no sharp cut-off); inconclusive = no clear call, values can overlap the other calls; inactive = mostly above about 0.92. The list shows a part of the results.

Assay: chemical genetic growth profiling, strain panel (AID 1159580);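 note: tested at 20 µM; growth read once vehicle control cultures reached saturation at 30 °C; 1 = growth at the plate median or of vehicle wells; lower values mean less growth of the strain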
Details: S. cerevisiae deletion strains, growth OD
[1] = locus YAR019C, strain CDC15, hits give low values
[2] = locus YBL105C, strain PKC1, hits give low values
[3] = locus YBR135W, strain CKS1, hits give low values
[4] = locus YBR136W, strain MEC1, hits give low values
[5] = locus YBR160W, strain CDC28, hits give low values
[6] = locus YDL017W, strain CDC7, hits give low values
[7] = locus YDL028C, strain MPS1, hits give low values
[8] = locus YDL101C, strain DUN1, hits give low values
[9] = locus YDL108W, strain KIN28, hits give low values
[10] = locus YDL132W, strain cdc53, hits give low values
[11] = locus YDL214C, strain PRR2, hits give low values
[12] = locus YDR052C, strain DBF4, hits give low values
[13] = locus YDR054C, strain cdc34, hits give low values
[14] = locus YDR226W, strain ADK1, hits give low values
[15] = locus YDR477W, strain SNF1, hits give low values
[16] = locus YER123W, strain YCK3, hits give low values
[17] = locus YER133W, strain GLC7, hits give low values
[18] = locus YFL009W, strain cdc4, hits give low values
[19] = locus YFL029C, strain CAK1, hits give low values
[20] = locus YFR003C, strain YPI1, hits give low values
[21] = locus YFR019W, strain FAB1, hits give low values
[22] = locus YFR028C, strain CDC14, hits give low values
[23] = locus YGR040W, strain KSS1, hits give low values
[24] = locus YGR052W, strain FMP48, hits give low values
[25] = locus YGR092W, strain DBF2, hits give low values
[26] = locus YHR030C, strain SLT2, hits give low values
[27] = locus YHR079C, strain IRE1, hits give low values
[28] = locus YHR082C, strain KSP1, hits give low values
[29] = locus YHR205W, strain SCH9, hits give low values
[30] = locus YIL147C, strain SLN1, hits give low values
[31] = locus YJL095W, strain BCK1, hits give low values
[32] = locus YJL128C, strain PBS2, hits give low values
[33] = locus YJL157C, strain FAR1, hits give low values
[34] = locus YJR016C, strain ILV3, hits give low values
[35] = locus YJR066W, strain TOR1 (second series), hits give low values
[36] = locus YJR066W, strain TOR1, hits give low values
[37] = locus YKL048C, strain ELM1, hits give low values
[38] = locus YKL067W, strain YNK1, hits give low values
[39] = locus YKL101W, strain HSL1, hits give low values
[40] = locus YKL193C, strain SDS22, hits give low values
[41] = locus YKL203C, strain TOR2, hits give low values
[42] = locus YLR113W, strain HOG1, hits give low values
[43] = locus YLR133W, strain CKI1, hits give low values
[44] = locus YLR403W, strain SFP1, hits give low values
[45] = locus YML070W, strain DAK1, hits give low values
[46] = locus YMR001C, strain CDC5, hits give low values
[47] = locus YMR205C, strain PFK2 (second series), hits give low values
[48] = locus YMR277W, strain FCP1, hits give low values
[49] = locus YNL006W, strain LST8, hits give low values
[50] = locus YNL020C, strain ARK1, hits give low values
[51] = locus YNL161W, strain CBK1, hits give low values
[52] = locus YNL183C, strain NPR1, hits give low values
[53] = locus YNL207W, strain RIO2, hits give low values
[54] = locus YNL222W, strain SSU72, hits give low values
[55] = locus YNL307C, strain MCK1 (second series), hits give low values
[56] = locus YOL078W, strain AVO1, hits give low values
[57] = locus YOL136C, strain PFK27, hits give low values
[58] = locus YOR061W, strain CKA2, hits give low values
[59] = locus YOR119C, strain RIO1, hits give low values
[60] = locus YOR231W, strain MKK1, hits give low values
[61] = locus YOR329C, strain SCD5, hits give low values
[62] = locus YPL031C, strain PHO85, hits give low values
[63] = locus YPL153C, strain RAD53, hits give low values
[64] = locus YPL204W, strain HRR25, hits give low values
[65] = locus YPL209C, strain IPL1, hits give low values
[66] = locus YPL256C, strain CLN2, hits give low values
[67] = locus YPR025C, strain CCL1, hits give low values
[68] = locus YPR106W, strain ISR1, hits give low values
[69] = locus YPR111W, strain DBF20, hits give low values
[70] = strain NNK1, hits give low values
[71] = strain TSCII, hits give low values

Measured: normalized growth

COc1cc(NC(=S)NC(=O)c2ccccc2)c(OC)cc1Cl
inactive: [1] 0.985 | [2] 0.995 | [3] 0.99 | [4] 0.99 | [5] 0.997 | [6] 0.998 | [7] 0.988 | [8] 0.998 | [9] 0.981 | [10] 1 | [11] 0.962 | [12] 0.996 | [13] 0.994 | [14] 0.996 | [15] 0.973 | [16] 0.963 | [17] 0.986 | [18] 0.994 | [19] 0.98 | [20] 0.998 | [21] 0.974 | [22] 1 | [23] 0.963 | [24] 1.04 | [25] 0.989 | [26] 0.949 | [27] 0.979 | [28] 1 | [29] 0.9 | [30] 0.993 | [31] 0.961 | [32] 0.971 | [33] 0.989 | [34] 1 | [35] 0.951 | [36] 0.997 | [37] 0.981 | [38] 0.974 | [39] 0.939 | [40] 1 | [41] 1.05 | [42] 0.91 | [43] 0.968 | [44] 0.941 | [45] 0.957 | [46] 0.995 | [47] 0.977 | [48] 1 | [49] 0.991 | [50] 0.977 | [51] 1 | [52] 0.981 | [53] 1 | [54] 0.992 | [55] 0.968 | [56] 0.999 | [57] 0.968 | [58] 0.953 | [59] 0.983 | [60] 0.962 | [61] 0.996 | [62] 0.971 | [63] 0.966 | [64] 0.986 | [65] 0.995 | [66] 0.959 | [67] 0.998 | [68] 0.989 | [69] 0.986 | [70] 0.981 | [71] 1

COc1cc(NC(=S)N(C)C)c(OC)cc1Cl
inactive: [1] 0.984 | [2] 0.987 | [3] 0.996 | [4] 0.977 | [5] 0.991 | [6] 0.985 | [7] 0.987 | [8] 0.991 | [9] 0.996 | [10] 0.999 | [11] 0.984 | [12] 0.992 | [13] 0.983 | [14] 0.987 | [15] 0.979 | [16] 0.978 | [17] 0.99 | [18] 0.99 | [19] 0.983 | [20] 0.99 | [21] 0.971 | [22] 0.995 | [23] 0.974 | [24] 1.07 | [25] 0.992 | [26] 0.977 | [27] 0.984 | [28] 1.03 | [29] 0.963 | [30] 0.984 | [31] 0.982 | [32] 0.976 | [33] 0.997 | [34] 0.993 | [35] 0.967 | [36] 1 | [37] 0.991 | [38] 0.991 | [39] 0.971 | [40] 0.986 | [41] 1.03 | [42] 0.932 | [43] 0.987 | [44] 0.986 | [45] 0.974 | [46] 0.985 | [47] 0.988 | [48] 0.997 | [49] 0.984 | [50] 0.991 | [51] 0.982 | [52] 0.968 | [53] 0.987 | [54] 0.992 | [55] 1 | [56] 0.991 | [57] 0.984 | [58] 0.996 | [59] 1.01 | [60] 0.968 | [61] 0.984 | [62] 0.976 | [63] 0.97 | [64] 0.991 | [65] 0.988 | [66] 0.948 | [67] 0.999 | [68] 0.993 | [69] 0.996 | [70] 1 | [71] 0.989
